# Source: PubChem BioAssay (EPA / NIEHS)
# Where “and” joins values, the source holds several entries; their conditions need not be identical. Equal entries are not always repeated. More than one record can exist for a structure, and the calls need not agree. Calls of active or inactive are those of the source. How the source made its calls: active means hit-call score of the fitted dose curve at least 0.9, where 1 is the maximum; inactive means score below 0.9.
# Legend:
# [1] = IUF_NPC2c_oligodendrocyte_migration_120hr: Leibniz Research Institute for Environmental Medicine (IUF) 120-hour Neural Progenitor Cell Migration Assay for Oligodendrocyte Migration (NPC2c) (AID 2284297);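 further: O4-positive oligodendrocyte migration distance divided by radial glia migration distance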
# Procedure, shortened: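 Human fetal neural progenitor spheres (0.3 mm) are plated on poly-D-lysine/laminin in N2 differentiation medium and exposed for 120 h, with half-medium renewal at day 3. Oligodendrocyte (O4+) migration distance comes from ICC imaging, normalised to radial glia migration.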
# [2] = IUF_NPC2a_radial_glia_migration_120hr: Leibniz Research Institute for Environmental Medicine (IUF) 120-hour Neural Progenitor Cell Migration Assay for Radial Glia Migration (NPC2a) (AID 2284298)
# Procedure, shortened: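 Human fetal-cortex neural progenitor spheres (0.3 mm) plated on poly-D-lysine/laminin in N2 differentiation medium, exposed 120 h at 37C with half-medium renewal at day 3. Radial glia migration distance (um) measured from Hoechst-stained nuclei images; DMSO baseline.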
# [3] = IUF_NPC2a_radial_glia_migration_72hr: Leibniz Research Institute for Environmental Medicine (IUF) 72-hour Neural Progenitor Cell Migration Assay for Radial Glia Migration (NPC2a) (AID 2284299)
# Procedure, shortened: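 Radial glia migration (µm, sphere core edge to migration front, four directions averaged) from brightfield images at 72 h; hNPC spheres differentiating on PDL/laminin in N2 medium, compound exposure at 7 concentrations from plating.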
# [4] = IUF_NPC2b_neuronal_migration_120hr: Leibniz Research Institute for Environmental Medicine (IUF) 120-hour Neural Progenitor Cell Migration Assay for Neuron Migration (NPC2b) (AID 2284300)
# Procedure, shortened: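 0.3 mm hNPC spheres on poly-D-lysine/laminin in N2 differentiation medium exposed 120 h, half-medium refresh day 3; 7 concentrations, DMSO max 0.1%. Neuron (TUBB3) distance from sphere core by ICC imaging, normalised to radial glia migration.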
# [5] = IUF_NPC3_neuronal_differentiation_120hr: Leibniz Research Institute for Environmental Medicine (IUF) 120-hour Neuronal Differentiation Assay (NPC3) (AID 2284301)
# Procedure, shortened: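 Neuronal differentiation of primary human neural progenitors measured by high-content imaging: percent TUBB3+ of Hoechst+ nuclei within migrated area at 120 h, seven-point serial dilution plus solvent control, gain or loss relative to DMSO.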
# [6] = read-out: KRT18 (gene 3875); assay: BSK_BE3C_Keratin818: BioMAP Diversity Plus: BE3C Assay for Keratin 818 Biomarker Activity (AID 2284282); conditions: primary human bronchial epithelial cells
# Procedure, shortened: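 ELISA readout of Keratin 8/18 in human primary bronchial epithelial cultures after 24 h chemical exposure, DMSO baseline. Parallel SRB staining (0.1%, TCA-fixed, 560 nm) served as cytotoxicity check.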
# [7] = read-out: Matrix Metallopeptidase 9 (MMP9), MMP9 (gene 4318); assay: BSK_BE3C_MMP9: BioMAP Diversity Plus: BE3C Assay for Matrix Metallopeptidase 9 (MMP9) Biomarker Activity (AID 2284283); conditions: primary human bronchial epithelial cells
# Procedure, shortened: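 Human primary bronchial epithelial cells exposed 24 h to compound. MMP9 quantified by ELISA. SRB total-protein staining of parallel cultures assesses cytotoxicity. Positive-direction fit relative to DMSO.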
# [8] = read-out: Plasminogen activator inhibitor-1 (PAI1), SERPINE1 (gene 5054); assay: BSK_CASM3C_PAI1: BioMAP Diversity Plus: CASM3C Assay for Plasminogen activator inhibitor-1 (PAI1) Biomarker Activity (AID 2284284); conditions: primary human coronary artery smooth muscle cells;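 further: PAI-1 protein level measured by ELISA 24 h after dosing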
# [9] = read-out: Monocyte Chemoattractant Protein-1 (MCP1), CCL2 (gene 6347); assay: BSK_hDFCGF_MCP1: BioMAP Diversity Plus: hDFCGF Assay for Monocyte Chemoattractant Protein-1 (MCP1) Biomarker Activity (AID 2284285); conditions: primary human foreskin fibroblasts
# Procedure, shortened: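 MCP-1 ELISA readout was taken 24 hours after dosing primary human dermal fibroblasts in the hDFCGF system, with DMSO as baseline. Parallel sulforhodamine B staining of total protein tracked overt cytotoxicity.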
# [10] = read-out: Vascular cell adhesion molecule 1 (VCAM1), VCAM1 (gene 7412); assay: BSK_IMphg_VCAM1: BioMAP Diversity Plus: IMphg Assay for Vascular cell adhesion molecule 1 (VCAM1) Biomarker Activity (AID 2284286); conditions: primary human endothelial cells with macrophages
# Procedure, shortened: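 ELISA read-out of VCAM-1 on venular endothelial cell/macrophage co-cultures at 24 h post-treatment, with DMSO as baseline and positive-direction fitting. Parallel sulforhodamine B total-protein staining (560 nm) served as the overt cytotoxicity measure.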
# [11] = read-out: Intercellular Adhesion Molecule 1 (ICAM1), ICAM1 (gene 3383); assay: BSK_hDFCGF_ICAM1: BioMAP Diversity Plus: hDFCGF Assay for Intercellular Adhesion Molecule 1 (ICAM1) Biomarker Activity (AID 2284287); conditions: primary human foreskin fibroblasts
# Procedure, shortened: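 ICAM-1 ELISA readout 24 h after dosing, DMSO as baseline, in human dermal foreskin fibroblast cultures. Cytotoxicity checked in parallel wells by SRB staining (0.1% SRB, 10% TCA fixation, 560 nm).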
# [12] = read-out: CD40, CD40 (gene 958); assay: BSK_IMphg_CD40: BioMAP Diversity Plus: IMphg Assay for CD40 Biomarker Activity (AID 2284288); conditions: primary human endothelial cells with macrophages
# Procedure, shortened: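 ELISA read-out of cell-surface CD40 at 24 h in human venular endothelial cell/macrophage co-cultures. Activity fitted in the positive direction against DMSO; parallel SRB staining (560 nm) gauges overt cytotoxicity.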
# [13] = read-out: TIMP metallopeptidase inhibitor 2 (TIMP2), TIMP2 (gene 7077); assay: BSK_hDFCGF_TIMP2: BioMAP Diversity Plus: hDFCGF Assay for TIMP metallopeptidase inhibitor 2 (TIMP2) Biomarker Activity (AID 2284289); conditions: primary human foreskin fibroblasts
# Procedure, shortened: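 Primary human foreskin fibroblasts in the hDFCGF system, dosed for 24 h; TIMP-2 level measured by ELISA, fitted in the positive direction against DMSO; cytotoxicity checked in parallel by sulforhodamine B total protein staining.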
# [14] = read-out: Interleukin-1 alpha (IL1a), IL1A (gene 3552); assay: BSK_IMphg_IL1a: BioMAP Diversity Plus: IMphg Assay for Interleukin-1 alpha (IL1a) Biomarker Activity (AID 2284290); conditions: primary human endothelial cells with macrophages
# Procedure, shortened: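 IL-1α is quantified by ELISA at 24 h in the endothelial/macrophage IMphg co-culture, with gain of signal fitted relative to DMSO. Parallel SRB total-protein staining flags overt toxicity.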
# [15] = read-out: E-selectin (Homo sapiens) (UniProt P16581); assay: BSK_IMphg_ESelectin: BioMAP Diversity Plus: IMphg Assay for Eselectin Biomarker Activity (AID 2284291); conditions: primary human endothelial cells with macrophages
# Procedure, shortened: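 Analysed against DMSO baseline in the positive fitting direction, this endpoint is an ELISA read of E-selectin. It comes from human venular endothelial cells co-cultured with macrophages, sampled 24 h post-dose.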
# [16] = BSK_IMphg_SRB: Viability Assessment in the BioMAP Diversity Plus: IMphg Assay (AID 2284292); conditions: primary human endothelial cells with macrophages;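 further: measured one day after compound addition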
# Procedure, shortened: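 SRB viability endpoint: cultures of human endothelial cells plus macrophages fixed with 10% TCA, stained with 0.1% SRB, read at 560 nm 24 h post-dosing. Only gain-of-signal fitted, relative to DMSO.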
# [17] = read-out: Macrophage colony-stimulating factor (MCSF), CSF1 (gene 1435); assay: BSK_IMphg_MCSF: BioMAP Diversity Plus: IMphg Assay for Macrophage colony-stimulating factor (MCSF) Biomarker Activity (AID 2284293); conditions: primary human endothelial cells with macrophages
# Procedure, shortened: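 M-CSF was measured by ELISA in human venular endothelial cell/macrophage co-cultures dosed for 24 hours. Sulforhodamine B staining of parallel cultures assessed cytotoxicity; data fitted against DMSO baseline.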
# [18] = read-out: Interleukin-10 (IL10), IL10 (gene 3586); assay: BSK_IMphg_IL10: BioMAP Diversity Plus: IMphg Assay for Interleukin-10 (IL10) Biomarker Activity (AID 2284294); conditions: primary human endothelial cells with macrophages
# Procedure, shortened: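 IL-10 read by ELISA after 24 h chemical exposure of primary human venular endothelial cell/macrophage cocultures, with DMSO as baseline. Parallel SRB staining (560 nm) gauged overt cytotoxicity.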
# [19] = BSK_IMphg_SRB.Mphg: Macrophage Viability Assessment in the BioMAP Diversity Plus: IMphg Assay (AID 2284295); conditions: primary human endothelial cells with macrophages
# Procedure, shortened: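 Cytotoxicity read-out: parallel cultures fixed with 10% TCA, stained with 0.1% sulforhodamine B, read at 560 nm. System combines venular endothelium and macrophages; sampled 24 h post-dosing, fitted positively relative to DMSO control.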
# [20] = read-out: Thrombomodulin, THBD (gene 7056); assay: BSK_LPS_Thrombomodulin: BioMAP Diversity Plus: LPS Assay for Thrombomodulin Biomarker Activity (AID 2284296); conditions: primary human HUVEC with PBMC
# Procedure, shortened: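 Thrombomodulin on the surface of LPS-activated endothelial/PBMC co-cultures was quantified by ELISA at 24 hours post-dosing, with DMSO as baseline. Parallel SRB total-protein staining flagged overt cytotoxicity.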
# E-selectin (Homo sapiens), sequence (P16581 whole entry, looked up): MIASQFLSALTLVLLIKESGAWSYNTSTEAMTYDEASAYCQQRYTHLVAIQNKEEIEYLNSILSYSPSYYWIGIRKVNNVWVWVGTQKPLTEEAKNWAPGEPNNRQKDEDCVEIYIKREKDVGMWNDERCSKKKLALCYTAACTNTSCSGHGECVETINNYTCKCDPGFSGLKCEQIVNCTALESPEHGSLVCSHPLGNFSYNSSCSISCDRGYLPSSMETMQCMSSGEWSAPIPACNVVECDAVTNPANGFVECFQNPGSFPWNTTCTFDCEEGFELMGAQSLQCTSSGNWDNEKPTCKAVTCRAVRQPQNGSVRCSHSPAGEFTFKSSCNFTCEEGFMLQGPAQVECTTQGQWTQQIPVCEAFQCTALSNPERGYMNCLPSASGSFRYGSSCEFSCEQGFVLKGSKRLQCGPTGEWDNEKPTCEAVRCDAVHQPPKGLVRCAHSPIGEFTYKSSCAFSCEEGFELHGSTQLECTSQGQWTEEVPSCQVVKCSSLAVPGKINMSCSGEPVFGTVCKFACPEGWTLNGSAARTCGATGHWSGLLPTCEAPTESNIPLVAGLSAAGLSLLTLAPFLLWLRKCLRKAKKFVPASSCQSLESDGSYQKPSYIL
structure (smiles),measurement,setting,value
CC1(c2ccc(Oc3ccccc3)cc2)OC(=O)N(Nc2ccccc2)C1=O (stereo not drawn),outcome,[1],inactive
same,AC50,[2],5 µM (active)
same,outcome,[3],inactive
same,outcome,[4],inactive
same,outcome,[5],inactive
COP(=O)(OC)OC=C(Cl)Cl,AC50,[1],38.2 µM (active)
same,AC50,[2],40 µM (active)
same,AC50,[3],59.7 µM (active)
same,AC50,[4],53.3 µM (active)
O=S1OCC2C(CO1)C1(Cl)C(Cl)=C(Cl)C2(Cl)C1(Cl)Cl (stereo not drawn),outcome,[1],inactive
same,AC50,[2],13.1 µM (active)
same,outcome,[3],inactive
same,outcome,[4],inactive
same,outcome,[5],inactive
COP(=S)(OC)Oc1ccc([N+](=O)[O-])cc1,outcome,[1],inactive
same,outcome,[2],inactive
same,outcome,[3],inactive
same,outcome,[4],inactive
same,outcome,[5],inactive
CC[C@H](C)[C@H]1O[C@]2(C=C[C@@H]1C)C[C@@H]1C[C@@H](C/C=C(\C)[C@@H](O[C@H]3C[C@H](OC)[C@@H](O[C@H]4C[C@H](OC)[C@@H](O)[C@H](C)O4)[C@H](C)O3)[C@@H](C)/C=C/C=C3\CO[C@@H]4[C@H](O)C(C)=C[C@@H](C(=O)O1)[C@]34O)O2 (tested in a mixture with another compound),outcome,[1],inactive
same,AC50,[2],3.4 µM (active)
same,AC50,[3],7.19 µM (active)
same,outcome,[4],inactive
O=C(O)C(F)(F)C(F)(F)C(F)(F)C(F)(F)C(F)(F)C(F)(F)C(F)(F)F,outcome,[6],inactive
same,outcome,[7],inactive
same,outcome,[8],inactive
same,outcome,[9],inactive
same,outcome,[10],inactive
same,outcome,[11],inactive
same,outcome,[12],inactive
same,outcome,[13],inactive
same,outcome,[14],inactive
same,outcome,[15],inactive
same,outcome,[16],inactive
same,outcome,[17],inactive
same,AC50,[18],30 µM (active)
same,outcome,[18],inactive
same,outcome,[19],inactive
same,AC50,[20],0.609 µM (active)
same,outcome,[20],inactive
same,outcome,[1],inactive
same,outcome,[2],inactive
same,outcome,[3],inactive
same,outcome,[4],inactive
same,outcome,[5],inactive
O=[N+]([O-])/N=C1\NCCN1Cc1ccc(Cl)nc1,outcome,[1],inactive
same,outcome,[2],inactive
same,outcome,[3],inactive
same,outcome,[4],inactive
same,outcome,[5],inactive
O=C(O)COc1ccc(Cl)cc1Cl,outcome,[1],inactive
same,outcome,[2],inactive
same,outcome,[3],inactive
same,outcome,[4],inactive
same,outcome,[5],inactive
CNC(=O)CSP(=S)(OC)OC,outcome,[1],inactive
same,outcome,[2],inactive
same,outcome,[3],inactive
same,outcome,[4],inactive
same,outcome,[5],inactive
CC1(C)C(C=C(Cl)Cl)C1C(=O)OC(C#N)c1ccc(F)c(Oc2ccccc2)c1 (stereo not drawn),outcome,[1],inactive
same,outcome,[2],inactive
same,outcome,[3],inactive
same,outcome,[4],inactive
same,outcome,[5],inactive
O=S(=O)(O)C(F)(F)C(F)(F)C(F)(F)C(F)(F)C(F)(F)C(F)(F)C(F)(F)C(F)(F)F,outcome,[6],inactive
same,AC50,[7],17.7 µM (active) [middle of 4 runs]
same,outcome,[8],inactive
same,outcome,[9],inactive
same,outcome,[10],inactive
same,outcome,[11],inactive
same,outcome,[12],inactive
same,AC50,[13],30 µM (active) and 8.71 µM (active)
same,outcome,[13],inactive
same,outcome,[14],inactive
same,AC50,[15],30 µM (active) and 38.2 µM (active)
same,outcome,[16],inactive
same,outcome,[17],inactive
same,AC50,[18],45.3 µM (active) [middle of 4 runs]
same,outcome,[19],inactive
same,outcome,[20],inactive
same,outcome,[1],inactive
same,AC50,[2],79.3 µM (active) and 16 µM (active)
same,AC50,[3],68.6 µM (active)
same,outcome,[3],inactive
same,outcome,[4],inactive
same,AC50,[5],2.09 µM (active)
same,outcome,[5],inactive
CC(C)N(C(=O)COc1nnc(C(F)(F)F)s1)c1ccc(F)cc1,outcome,[1],inactive
same,outcome,[2],inactive
same,outcome,[3],inactive
same,outcome,[4],inactive
same,outcome,[5],inactive
CCC(C)(C)C(=O)OC1=C(c2ccc(Cl)cc2Cl)C(=O)OC12CCCCC2,outcome,[1],inactive
same,outcome,[2],inactive
same,outcome,[3],inactive
same,outcome,[4],inactive
same,outcome,[5],inactive
